Test results taken from PubChem BioAssay AID493085 (Broad Institute, 2011).
Hit rate of the full screen: of about 2,400 compounds, about 360 (15%) were called active. Inconclusive results (about 5%) are left out.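 The calls were made as follows: active = falling-signal curve with half-maximal concentration at or below ten times the top tested dose; inconclusive = flat fit at 30 to 70% inhibition, or poor fit; inactive = signal rise, flat within 30%, or potency beyond limit.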 These entries were drawn from the full list. Entries with a potency or affinity are not part of this list.

test: dox-induced RFP signal loss in R4-3T3 cells – cell-based, NIH3T3 R4, HSE-GFP and Tet-On RFP, cherry-pick, set 3, dose response (AID 493085); details: NIH3T3 R4 HSE-GFP/Tet-RFP reporter, fluorescence, 48 h; series mostly up to 19.5 µM; activity change, negative = inhibition: at the top concentration;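 also: cells heat shocked 2 h at 42 °C with doxycycline to induce reporters; 0% = neutral control wells and -100% = didemnin B control at 400 nM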

Activity change, negative = inhibition, inactive:
COc1ccc(/C=N/NC(=O)CN(C)S(=O)(=O)c2ccc(NC(C)=O)cc2)cc1 0.548%
COc1cc2cc(CN(C(=O)NC3CCCCC3)C3CCCC3)c(=O)[nH]c2cc1OC -6.25%
CCOC(=O)c1c(C)n(C)c2ccc(OC)c(NC(=O)CN3CCSCC3)c12 9.61%
COc1ccc(C(=O)C2CCCN(Cc3ccc(NC(C)=O)cc3)C2)cc1OC (configuration not stated) -0.992%
Nc1nc(Cl)nc2c1ncn2C1CC(O)C(CO)O1 (configuration not stated) -2.61%
Cc1oc(-c2cc3c(cc2Cl)OCO3)nc1CN1CCCC1c1ccc(F)cc1 (configuration not stated) 1.85%
Cc1c(Cl)cccc1NC(=O)CS(=O)(=O)c1ccccc1 11.7%
CC(C)n1cc(/C=N/Nc2ccc(C(=O)O)cc2)c2ccccc21 -12%
CCOC(=O)N1CCN(C(=O)C2CCN(Cc3ccc(OC)cc3OC)CC2)CC1 3%
COc1cccc(-c2cccc(NC(=O)C3CCN(Cc4ccon4)CC3)c2)c1 -3.89%
Cc1ccnc(NS(=O)(=O)c2ccc(NC(=O)COc3ccccc3)cc2)n1 5.48%
Cc1nc(C(=O)NNC(=O)c2cccc(Cl)c2)c(C(F)(F)F)o1 5.05%
O=C(Cc1ccccc1)Nc1nc2ccccc2s1 0.496%
N/C(CC(=O)Nc1ccc(F)cc1)=N\O -0.505%
O=C(COc1ccccc1C(=O)O)Nc1ccc(SC(F)F)cc1 -6.52%
Cc1ccccc1C(=O)Nc1nnc(CC(=O)N/N=C/c2ccco2)s1 25.1%
Cc1cc(C)nc(NC(=O)COc2cc(Cl)cc(Cl)c2)n1 -6.63%
COc1cccc(CC(=O)N[C@@H](CCSC)c2nc3ccccc3[nH]2)c1 -6.15%
CCOc1ccc(N=C(NN)c2ccc3ccccc3n2)cc1 -3.17%
Cc1ccc(S(=O)(=O)c2ccc(Oc3ccccc3)cc2)cc1 -13.6%
O=[N+]([O-])c1ccccc1Nc1cccnc1 -3.4%
O=C(NCc1ccccc1)C1CCCN(S(=O)(=O)c2cccc3nsnc23)C1 (configuration not stated) -0.54%
Nc1nc(NCc2ccco2)nc(NC2CCCCC2)c1[N+](=O)[O-] -2.76%
Cc1nc2sc3c(NCc4ccco4)ncnc3c2c2c1COC(C)(C)C2 -16.8%
CC(C)CCc1c(O)nc(SCC(=O)N2CCCCCC2)[nH]c1=O 0.398%
O=C(O)COc1ccc(/C=N/NC(=O)c2ccccc2Br)cc1 -6.35%
CCCc1cc(=O)oc2cc(C)cc(OCC(=O)NCCCn3ccnc3)c12 -7.06%
O=C(CC(Nc1ccccc1Cl)C(=O)OCC(=O)c1cccs1)c1ccccc1 (configuration not stated) 20.8%
COc1ccc2oc(=O)c(N3C(=O)c4ccccc4C3=O)cc2c1 -15.4%
CC1(C)CC(NCc2ccc3c(c2)OCO3)CCO1 (configuration not stated) 3.89%
COc1cc(C2NC(=O)NC(C)=C2C(=O)OCC2CCCO2)ccc1O (configuration not stated) 1.41%
CCC1CCCCN1C(=O)c1cc2c(=O)n3cccc(C)c3nc2s1 (configuration not stated) -4.77%
CN(C)c1ccc(C2Nc3ccccc3C(=O)N2CCCN2CCOCC2)cc1 (configuration not stated) -11.3%
NC(=O)C1CCN(CC(=O)Nc2nc(-c3ccccc3)cs2)CC1 1.54%
O=C(c1c(F)cccc1F)N1CCN(c2ccccc2F)CC1 -12.1%
Cc1cc(C(=O)NC2CCCN(Cc3ccc(Cl)cc3)C2)n(C)n1 (configuration not stated) 7.47%
O=Cc1ccc(OC(=O)Cc2ccc(F)cc2)cc1 -3.08%
CC(=NCCc1ccccc1)C1=C(O)CSC1=O -2.37%
COc1ccc(CNC(=O)C(=O)c2cn(CC(=O)N3CCOCC3)c3ccccc23)cc1 -4.86%
CC(=O)Nc1ccc(NC(=O)CSc2cn(CC(=O)N3CCOCC3)c3ccccc23)cc1 3.01%
Cc1ccc(N2C(=O)c3ccccc3C2Nc2ccccc2F)nc1 (configuration not stated) -6.19%
N#Cc1c(NC(=O)CSc2ncccn2)oc(-c2ccccc2)c1-c1ccccc1 8.77%
Cc1ccc([N+](=O)[O-])cc1NC(=O)CSc1n[nH]c(-c2cccnc2)n1 -1.6%
CC(C)(C)OC(=O)C1C(=O)CC(C)(O)C(C(=O)OC(C)(C)C)C1c1cccnc1 (configuration not stated) -6.17%
CCC(=O)N1CCc2cc(S(=O)(=O)NCCC(=O)Nc3ccccc3C)ccc21 -3.98%
Cc1onc(-c2ccccc2)c1C(=O)Nc1sc2c(c1C(N)=O)CCC2 -7.58%
C/C(CC(=O)Nc1ccc(N(C)C)cc1)=N\NC(=O)Cc1csc(N)n1 -0.381%
OC(COc1c(F)cc(Br)cc1F)CN1CCN(c2ccc(F)cc2)CC1 (configuration not stated) 4.39%
COc1cccc(NC(=S)N(CCC(C)C)C2CCN(C(C)=O)CC2)c1 7.46%
O=C1CCC(=O)N1CNc1ccccn1 -21.2%
CCn1c(=O)c(C(=O)Nc2ccccc2F)c(O)c2ccccc21 22.5%
Cn1c(C(=O)NN)cc2cc(OCc3ccccc3)ccc21 -7.37%
COc1ccc(N2CC(C(=O)Nc3nnc(C4CCCCC4)s3)CC2=O)cc1 (configuration not stated) -9.73%
COc1ccc2nc(NC(=O)CN3CCOCC3)sc2c1 -2.22%
O=C(c1ccc(F)cc1)N1CCCC(N2CCN(Cc3ccc4c(c3)OCO4)CC2)C1 (configuration not stated) -4.52%
COc1nc(-c2ccccc2)c2cc(Br)ccc2n1 -15.5%
COc1ccc(OC(C)C(=O)N2CCC(C)CC2)cc1 (configuration not stated) -3.93%
CCOC(=O)c1ccc(NC(=S)Nc2ccccc2N)cc1 -7.45%
CCOC(=O)c1ccc(NC(=O)Oc2ccccc2)cc1 -4.21%
COc1ccc(-n2c(-c3ccc(F)cc3)cnc2SCC(=O)NCc2ccco2)cc1 -3.84%
Cc1cc2cc(CCNC(=O)C(=O)c3c[nH]c4ccccc34)c(=O)[nH]c2cc1C -3.78%
CC(c1ccccc1)N1CCN(C(=O)CCl)CC1 (configuration not stated) 2.46%
O=C(Nc1ccc(Cl)cn1)c1ccc2c(Cl)c3c(nc2c1)CCC3 23%
CC(=O)COc1ccccc1OC(=O)c1ccco1 3.47%
O=C(CSc1ccccc1)Nc1cccc(NC(=O)c2ccco2)c1 -6.38%
N/C(=N\c1nc2ccccc2o1)NC(=O)c1ccc(Cl)cc1 4.58%
Cc1nnc(N2C(=O)c3cccc4cccc(c34)C2=O)s1 -1.34%
COc1cccc(NC(=O)N2CCCC2C(=O)NC(C)C)c1 (configuration not stated) 8.18%
COc1nn(-c2ccccc2)c(=O)c(Cl)c1Cl -66.5%
CCOC(=O)c1cnn(-c2ccccc2)c1-n1cccc1 -4.52%
O=C(C1CCC(CNS(=O)(=O)c2cccc3cccnc23)CC1)N1CCCC1 (configuration not stated) 18.4%
CCC(=O)Nc1c(-c2ccc(Cl)cc2)c(=O)c2ccccc2n1C 2.21%
COc1c([N+](=O)[O-])c(=O)oc2ccccc12 -1.15%
CCOc1c(C)cc(S(=O)(=O)NCc2cccnc2)c(C)c1C -2.75%
Cc1ccc(C(=O)Nc2ccc(C(=O)O)cc2NC(=O)c2ccc(C)cc2)cc1 -8.11%
CCOc1ccc(OCc2cccc(C(=O)O)c2)cc1 -1.67%
COc1ccc(C(=O)Nc2ccc(OCc3ccccc3)cc2)cc1[N+](=O)[O-] 20.1%
CCCCN(C)C(=O)CCC(=O)Nc1ccc2nc(N3CCN(C)CC3)cc(C)c2c1 0.044%
CC(C)CC(NC(=O)C1CCCN1C(=O)[C@@H](C)NC(=O)OCc1ccccc1)C(=O)NCC(N)=O (some centres not stated) -0.054%
CC(=O)c1ccc(NC(=O)C(C)n2nc(-c3ccccc3)c3cc(Cl)ccc32)cc1 (configuration not stated) -1.25%
CC1Cc2ccccc2N1C(=O)C12CCC(C)(C(=O)C1)C2(C)C (configuration not stated) -7.93%
O=C(c1cc(Cl)ccc1Cl)N1CCOCC1 -1.28%
O=S(=O)(/N=C(/c1ccccc1Cl)N1CCOCC1)c1ccccc1 -5.16%
COc1cc(SC)ccc1C(=O)NCC1CCCO1 (configuration not stated) -2.99%
COCC(C)NC(=O)c1ccc2nc(-c3ccccc3)c(-c3ccccc3)nc2c1 (configuration not stated) 2.21%
CCn1cc(S(=O)(=O)Nc2ccc3c(c2)OCCO3)cn1 36.6%
Cc1nc(SCC(=O)NCC2CCCO2)[nH]c(=O)c1C (configuration not stated) 0.854%
O=C(N1CCCCC1)N1CCN(S(=O)(=O)c2ccccc2)CC1 -7.11%
O=C(Cc1ccccc1F)Nc1ccc(S(=O)(=O)N2CCCCC2)cc1 -1.75%
C=CCNC(=S)Nc1sc2c(c1C#N)CCCC2 -6.78%
CCOc1ccc(NC(=S)N(CCc2ccncc2)C(C)C)cc1 0.037%
Cc1ccc([N+](=O)[O-])c(OCCCN2CCC(Cc3ccccc3)CC2)c1 0.591%
O=C(OCn1ncc(Cl)c(Cl)c1=O)c1ccccc1Cl 19.6%
COc1cc(NC(=O)Cn2ncc(Cl)c(Cl)c2=O)c(C)cc1[N+](=O)[O-] -74.7%
CCCNC(=O)NC1C(NC(=O)NCCC)N(C)C(=O)N1C (configuration not stated) -1.63%
CCc1ccc(NC(=O)C2C3CCC(O3)C2C(=O)O)cc1 (configuration not stated) 5.37%
Cc1ccc(S(=O)(=O)N(C)c2ccccc2C(=O)NC2CCCC2)cc1 -7.71%
S=c1[nH]nc(-c2cnccn2)n1-c1ccccc1 -8.92%
Cc1ccc(NC(=O)COC(=O)Cn2cnc3ccccc32)cc1S(=O)(=O)N(C)C -0.192%
O=C(Nc1ccc2[nH]ncc2c1)c1ccccc1Cl -0.069%
N#C/C(=C\Nc1ccc2cn[nH]c2c1)c1nc(-c2ccccc2)cs1 3.6%
O=C(O)c1ccc(N/N=C/c2ccc(OC(=O)c3ccccc3Cl)cc2)cc1 -3.02%
CC(C)c1ccc(/C=N/Nc2ccc(C(=O)O)cc2)cc1 10.4%
CCOC(=O)c1ccc(Cl)c(NC(=O)c2cccnc2)c1 -3.1%
CCc1ccc(NC(=O)CSc2ccc(-c3cccnc3)nn2)cc1 4.37%
Cc1ccc(NC(=O)c2cc(NC(=O)c3ccco3)ccc2N2CCOCC2)cc1 -3%
O=C(NC(=S)Nc1ccc2oc(=O)ccc2c1)c1cc2ccccc2o1 15.4%
O=c1c2c3c(sc2nc(NCCOCCO)n1Cc1ccco1)CCCCC3 10.9%
COc1ccc(NC(=O)c2cc3cc(OC)ccc3oc2=N)cc1 -4.04%
COc1cccc(/C=C/C(=O)NCc2ccc3c(c2)OCO3)c1 -6.73%
CCOC(=O)/C(C#N)=C/c1cc(C)n(-c2ccccc2)c1C -2.19%
Cc1cccc(NC(=O)c2sc(-c3ccccc3)nc2-c2ccc([N+](=O)[O-])cc2)c1 -7.95%
